Screening results: PubChem BioAssay, The Scripps Research Institute Molecular Screening Center
A selection: hits, their analogues and other compounds. The true share with any hit is near 3.4%.
PAFAH1B2 inh: inhibitors of human PAFAH1B2. 1.2% of 340,000 active. AID 492953. inhibition, % at 3.39 µM. recombinant PAFAH1B2, FP-rhodamine activity probe, fluorescence polarization. P68402;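 active = inhibition above the mean of all tested compounds plus 3 SD, cut at about 24% in these data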;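 also: 0% = enzyme with DMSO and 100% = wells lacking PAFAH1B2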
Target sequence (P68402 whole entry, looked up): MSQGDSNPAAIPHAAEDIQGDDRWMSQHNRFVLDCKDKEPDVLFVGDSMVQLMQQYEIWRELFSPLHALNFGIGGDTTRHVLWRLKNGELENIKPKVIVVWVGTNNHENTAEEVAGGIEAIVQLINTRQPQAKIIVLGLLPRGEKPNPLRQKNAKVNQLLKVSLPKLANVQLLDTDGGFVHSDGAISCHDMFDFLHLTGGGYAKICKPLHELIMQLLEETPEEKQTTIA
pPAFAH inh: pPAFAH (human) enzyme inhibition; recombinant pPAFAH, FP-rhodamine probe fluorescence polarization; 1.5% of 330,000 active; inhibition, % at 3.39 µM; Q13093;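 active = inhibition above the mean inhibition across the screen plus 3 SD, cut at about 25% in these data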;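 also: inhibitors block binding of the rhodamine activity-based probe so polarization drops; 0% = enzyme with DMSO and 100% = wells lacking pPAFAH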
PP1 counter: blocks human PP1-alpha phosphatase, a PP5 counter-screen | P62136 | purified PP1alpha, OMFP fluorescence | inhibition, % at 6.7 µM | 0.9% of 320,000 active;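 active = inhibition above the mean inhibition of all tested compounds plus 3 SD, computed separately for each screening campaign, cut at about 15% in these data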
Target sequence (P62136 whole entry, looked up): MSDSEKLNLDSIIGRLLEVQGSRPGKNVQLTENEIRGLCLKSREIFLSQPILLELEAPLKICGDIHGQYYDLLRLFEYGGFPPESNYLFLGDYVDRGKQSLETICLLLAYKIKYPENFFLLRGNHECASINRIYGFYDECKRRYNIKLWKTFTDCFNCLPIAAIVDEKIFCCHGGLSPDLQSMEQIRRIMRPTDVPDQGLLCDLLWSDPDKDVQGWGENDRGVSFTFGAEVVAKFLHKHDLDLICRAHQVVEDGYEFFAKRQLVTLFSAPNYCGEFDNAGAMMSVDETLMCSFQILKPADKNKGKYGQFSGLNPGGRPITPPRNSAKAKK
PAFAH2 inh: PAFAH2 (human) inhibition; Q99487; recombinant PAFAH2, FP-rhodamine activity probe, fluorescence polarization; inhibition, % at 3.39 µM; 0.99% of 340,000 active;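 active = inhibition above the mean over all tested compounds plus 3 SD, cut at about 30% in these data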;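 also: inhibitors block probe labeling of enzyme so polarization drops; 0% = enzyme with DMSO and 100% = wells lacking PAFAH2 protein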
PP5 inh: inhibitors of human protein phosphatase 5 (PP5); 0.18% of 320,000 active; purified PP5c, OMFP substrate fluorescence; P53041; inhibition, % at 6.7 µM;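 active = inhibition above the campaign's mean inhibition across all tested compounds plus 3 SD, cut at about 9.5% in these data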;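 also: 0% = DMSO only and 100% = 100 µM cantharidin control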
PAFAH1B3 inh: inhibitors of human PAFAH1B3; Q15102; recombinant PAFAH1B3, FP-rhodamine probe, fluorescence polarization; inhibition, % at 3.39 µM; 0.28% of 340,000 active; AID 492972;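 active = inhibition above the screen-wide average of all tested compounds plus 3 SD, cut at about 25% in these data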;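 also: 0% = enzyme with DMSO only and 100% = wells lacking PAFAH1B3 protein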
PP1 inh confirm: human PP1 phosphatase inhibition, confirmation; purified PP1alpha, OMFP substrate fluorescence; shares compounds with PP1 counter; inhibition, % at 6.7 µM; 52% of 1,900 active;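 active = mean PP1 inhibition above a set limit taken from the earlier primary screen, cut at about 15% in these data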
PP5 inh counter: counter-screen for PP1 inhibitors: human PP5 phosphatase inhibition | inhibition, % at 6.7 µM | shares compounds with PP1 counter | purified PP5c, OMFP fluorescence | 4% of 1,900 active;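 active = mean PP5 inhibition over triplicate wells above about 9.5% taken from the earlier PP1 screen, limit read from the data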
* = called active by the depositor; nt = no result given.

SMILES	PAFAH1B2 inh	pPAFAH inh	PP1 counter	PAFAH2 inh	PP5 inh	PAFAH1B3 inh	PP1 inh confirm	PP5 inh counter
COc1ccc(N(C(=O)c2snc(C(N)=O)c2N)C(C(=O)NC2CCCC2)c2cccs2)cc1OC (stereo unspecified)	2	6	18*	-4	2	-2	29*	1
O=C(Nc1cccc(NC(=O)c2ccc(Br)o2)n1)c1ccc(Br)o1	-2	3	35*	2	5	-5	31*	-4
CCOc1ccc(-n2c(O)c(/C=N/NC(=O)C3COc4ccccc4O3)c3ccccc3c2=O)cc1 (stereo unspecified)	3	13	23*	2	1	14	28*	-6
COc1cccc(C2c3c(-c4cc(Cl)c(C)cc4O)n[nH]c3C(=O)N2Cc2cccnc2)c1 (stereo unspecified)	3	6	19*	-3	8	-1	12	-1
COc1ccc(S(=O)(=O)NNC(=O)Nc2ccc(F)cc2)cc1	nt	-6	3	nt	2	nt	nt	nt
O=C(COC(=O)c1cccc(S(=O)(=O)N2CCCC2)c1)Nc1ccccc1Cl	-1	nt	nt	29	nt	3	nt	nt
C=CCN(c1ccccc1)S(=O)(=O)c1cccc(C(=O)Nc2ccncc2)c1	5	4	-1	0	5	7	nt	nt
Cn1c(=O)oc2cc(S(=O)(=O)Nc3cccc(C(=O)O)c3)ccc21	6	3	42*	-3	2	8	-2	0
CC(=O)Nc1ccc(N2C(=O)CSC2c2cccc(Br)c2)cc1 (stereo unspecified)	3	-3	6	4	-1	2	nt	nt
O=C(NCc1cccnc1)c1ccc(-c2cccc(Cl)c2Cl)o1	-3	8	2	3	1	5	nt	nt
Cc1ccc(OC(=O)c2ccncc2)c(C)c1	1	7	-5	-6	1	7	nt	nt
CN(C)C(=S)N=c1ssc(=S)n1Cc1cccnc1	6	nt	nt	9	nt	7	nt	nt
CC(C)(C)NC(=O)N1CCN(c2nc(-c3ccccc3)ns2)CC1	6	8	53*	-4	1	2	0	-2
C#CCOCCOCCOCCNc1nc(N2CCN(C(=O)[C@H](Cc3cc4ccccc4[nH]3)n3cc([C@@H](N)CC(C)C)nn3)CC2)nc(N2CCN(C(=O)[C@H](Cc3cc4ccccc4[nH]3)n3cc([C@@H](N)CC(C)C)nn3)CC2)n1	0	12	43*	-1	7	1	-8	2
CCCC(=O)NC(c1ccc(Cl)cc1Cl)c1ccc2cccnc2c1O (stereo unspecified)	-2	19	26*	-16	2	-2	21*	-4
O=C(NCCC(=O)N1CCN(S(=O)(=O)c2ccccc2Cl)CC1)Nc1ccccc1	4	-1	-1	-4	0	-7	nt	nt
Cc1cc(C(=O)N2CCCC(Nc3ccc(C(C)C)cc3)C2)nn1C (stereo unspecified)	4	5	47*	-3	-1	0	-2	-2
COc1ccc(C(CNC(=O)c2ccc(-c3ccccc3)cc2)N(C)C)cc1OC (stereo unspecified)	7	-2	43*	3	2	-8	-2	1
CCCn1ncc(CN2CCC(n3nccc3NC(=O)CCc3ccccc3)CC2)c1C	-2	5	-3	3	-2	2	nt	nt
Cc1nn(-c2ccccc2)c(C)c1/C=N/NC(=O)CSc1nc2ccccc2c(=O)n1-c1ccc(Br)cc1	-3	-2	1	-2	1	-8	nt	nt
CS(=O)(=O)Nc1cccc2[nH]ncc12	4	5	-1	-1	1	4	nt	nt
CCc1ccc(Nc2n[n+](-c3ccccc3)c(-c3ccc(N(CC)CC)cc3)s2)cc1	3	30*	24*	10	1	5	10	-2
COc1ccc([N+](=O)[O-])c(OC)c1C(=O)NC(=O)Nc1c(F)c(F)c(F)c(F)c1F	6	9	-1	4	2	0	nt	nt
CCOC(=O)c1cnc(-n2nc(C)cc2C)nc1NCc1ccc2c(c1)OCO2	-1	2	31*	-9	3	4	59*	-5
O=C(CSc1nc2ccc(NC(=O)CSc3nnnn3-c3ccccc3)cc2s1)Nc1ccccc1	-13	-11	20*	-19	3	-24	26*	-2
SMILES	PAFAH1B2 inh	pPAFAH inh	PP1 counter	PAFAH2 inh	PP5 inh	PAFAH1B3 inh	PP1 inh confirm	PP5 inh counter
O=C(/C=C/c1ccc(OCCCF)cc1)NCc1cccc(Cl)c1	6	3	3	-4	2	11	nt	nt
COc1ccc([C@H]2CC(=O)C=C(/C=C/c3ccccc3)C2)cc1OC	3	2	1	-6	3	12	nt	nt
COc1cccc(/C=N/Nc2ncnc(Cl)c2N)c1O	7	2	26*	5	-1	4	32*	-2
Cc1ccc(-c2nn(-c3ccccc3)cc2C2CC(c3cccs3)=NN2C(=O)CCC(=O)O)cc1 (stereo unspecified)	1	8	19*	2	3	-1	10	-1
COc1ccc(CCNc2ncnc3cc(OC)c(OC)cc23)cc1OC	5	nt	nt	7	nt	8	nt	nt
CCCCn1c(SCC(=O)NNC(=O)c2ccco2)nnc1-c1ccco1	nt	2	-1	nt	3	nt	nt	nt
O=C1CC(=O)C(n2cncn2)C(c2cccc(Cl)c2)C1 (stereo unspecified)	-1	2	22*	-5	2	-4	-6	-6
O=C(O)c1ccccc1CC(CCc1ccccc1)C(=O)O (stereo unspecified)	0	nt	nt	-1	nt	1	nt	nt
CCCC(=O)Nc1nnc(Cc2ccccc2)s1	2	2	0	-2	-3	3	nt	nt
CCCCN(CCCC)S(=O)(=O)c1ccc(C(=O)Nc2nnc(COC)o2)cc1	9	7	23*	-7	0	3	16*	-2
COc1ccc(NS(=O)(=O)c2ccc(C(=O)N(C)Cc3cccs3)cc2)cc1	3	nt	nt	3	nt	11	nt	nt
CC(C)C[C@H](NC(=O)c1nc[nH]c1C(=O)NC(c1ccccc1)c1ccccc1)C(=O)OCc1ccccc1	0	2	19*	-12	2	-5	11	3
CC(=O)Nc1ccc(NC(=O)COC(=O)c2ccccc2SCC(=O)N2CCCC2)cc1	4	0	58*	10	-1	7	-1	-6
